Experimental findings from PubChem BioAssay (NCATS) are described below.

Where “and” joins values, the source holds several entries; their conditions need not be identical. Equal values may be shown once. A number with no mark means an inactive call. Records with an inconclusive call do not appear. Calls of active or inactive are those of the source. The call rests on the fitted dose curve; in most records, active means well fitted curve in the direction sought with a large enough effect; inconclusive means small, poorly fitted or top-dose-only effect, or another doubt; inactive means no such curve, though single readings can be large; an effect the other way counts as inactive or inconclusive.

Assay [1] is described as follows: qHTS Assay for Identifying Gametocytocidal Compounds (AID 743244). Further: potency means the concentration at half of the fitted maximal effect.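 On max response: on the % scale 0 is the no-effect control and ±100 the full control effect; actives lower the fluorescent signal which means gametocytes are killed.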 The settings on record: P. falciparum 3D7 stage III-V gametocytes, alamarBlue, 72 h; max response: active compounds read low. In a few lines: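 Compounds are pinned into medium, gametocytes (stage III–V, 3D7, 20,000 cells/well) added, and plates held 72 h at 37 °C in 5% CO2. AlamarBlue follows for 24 h before fluorescence reading.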
For orientation: qHTS replaces the single test concentration by a dilution series.

Assay [2] is described as follows: qHTS assay for measurement of the activity of small molecule inhibitors on Zika virus induced Caspase-3 activity in human iPSC derived neural progenitor cells (hNPCs) (AID 1224857). Further: % of control where 0% means no effect; nearly all actives have a fitted effect of over 65% in size. In a few lines: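 Pretreat hNPCs with compound 1 h; infect ZIKV 2 FFU/cell; 6 h 37 C, 5% CO2; Caspase-Glo 3/7, 30 min RT; luminescence; normalize to no-virus and virus-only wells.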

Assay [3] is described as follows: qHTS assay for measurement of the activity of small molecule inhibitors on Zika virus induced Caspase-3 activity in human astrocytoma cells (AID 1224859).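 Further: plate controls were ZIKV-infected untreated cells for no effect and uninfected cells for full effect.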 In a few lines: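 Human SNB-19 astrocytoma cells in RPMI 1640 with 10% FBS receive compound one hour ahead of Zika virus at 2 FFU/cell. After 6 h infection, caspase-3/7 activity is detected by Caspase-Glo luminescence.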

Assay [4] can be described thus: qHTS assay to identify small molecule inhibitors of chordoma cells - UCH-2 (AID 1259356). Further: series mostly up to about 46 µM; on the % scale 0 is the no-effect control and ±100 the full control effect.
For assay [5], the target named is T1, Hexokinase-4 (Homo sapiens) + Glucokinase regulatory protein (Homo sapiens) (UniProt P35557+Q14397). The assay is described as follows: qHTS assay for inhibitors of recombinant human GCK-GKRP interaction: ADP-Glo assay (AID 743206).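 Further: plate controls were DMSO plus enzyme for no effect and no enzyme for full effect.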 In a few lines:
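GST-GCK and FLAG-GKRP (15 nM each in the dispensed mix, with 2 uM S6P) react with 0.4 mM ATP and 5 mM glucose (final) in Hepes pH 7.6 for 60 min at room temperature. ADP is measured by ADP-Glo luminescence.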

Assay [6] addresses T1, Hexokinase-4 (Homo sapiens) + Glucokinase regulatory protein (Homo sapiens). In words: qHTS assay for inhibitors of recombinant human GCK-GKRP interaction: HTRF assay (AID 743207).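 Further: 0% = DMSO with GCK present and -100% = DMSO wells lacking GCK.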 In a few lines:
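5 nM GST-GCK + 5 nM FLAG-GKRP + 2 uM S6P, pH 7.1 buffer (25 mM Hepes, 2 mM MgCl2, 25 mM KCl, 1 mM DTT, Tween/BSA); pin-transferred cpd; anti-FLAG XL665/anti-GST K; 60 min RT; HTRF.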

Assay [7] is described as follows: qHTS assay for cell viability of HEK293 cells (AID 743288). Further: on the % scale 0 is the no-effect control and ±100 the full control effect; nearly all actives have a fitted effect of over 50% in size. The settings on record: ATP luminescence (CellTiter-Glo), 18 h, active compounds read low. In a few lines: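 HEK293 parental, 2,000 cells/well; ≥5 h pre-incubation 37 C; pintool compound addition; 18 h, 37 C; CellTiter-Glo 30 min RT; luminescence read.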

T1 sequence (P35557 whole entry, looked up): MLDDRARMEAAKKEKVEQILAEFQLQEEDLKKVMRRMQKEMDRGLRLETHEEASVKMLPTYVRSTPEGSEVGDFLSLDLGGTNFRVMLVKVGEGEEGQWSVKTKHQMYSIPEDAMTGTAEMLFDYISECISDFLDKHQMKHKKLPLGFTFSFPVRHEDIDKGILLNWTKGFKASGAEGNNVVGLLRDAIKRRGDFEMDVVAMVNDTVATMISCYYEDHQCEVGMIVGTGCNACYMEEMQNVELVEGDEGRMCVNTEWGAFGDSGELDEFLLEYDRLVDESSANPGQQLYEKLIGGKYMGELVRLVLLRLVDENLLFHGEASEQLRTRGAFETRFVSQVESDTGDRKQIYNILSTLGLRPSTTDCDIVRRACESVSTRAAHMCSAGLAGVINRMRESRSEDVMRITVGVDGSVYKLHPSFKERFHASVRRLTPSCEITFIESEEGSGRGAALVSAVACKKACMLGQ
T1 sequence (Q14397 whole entry, looked up): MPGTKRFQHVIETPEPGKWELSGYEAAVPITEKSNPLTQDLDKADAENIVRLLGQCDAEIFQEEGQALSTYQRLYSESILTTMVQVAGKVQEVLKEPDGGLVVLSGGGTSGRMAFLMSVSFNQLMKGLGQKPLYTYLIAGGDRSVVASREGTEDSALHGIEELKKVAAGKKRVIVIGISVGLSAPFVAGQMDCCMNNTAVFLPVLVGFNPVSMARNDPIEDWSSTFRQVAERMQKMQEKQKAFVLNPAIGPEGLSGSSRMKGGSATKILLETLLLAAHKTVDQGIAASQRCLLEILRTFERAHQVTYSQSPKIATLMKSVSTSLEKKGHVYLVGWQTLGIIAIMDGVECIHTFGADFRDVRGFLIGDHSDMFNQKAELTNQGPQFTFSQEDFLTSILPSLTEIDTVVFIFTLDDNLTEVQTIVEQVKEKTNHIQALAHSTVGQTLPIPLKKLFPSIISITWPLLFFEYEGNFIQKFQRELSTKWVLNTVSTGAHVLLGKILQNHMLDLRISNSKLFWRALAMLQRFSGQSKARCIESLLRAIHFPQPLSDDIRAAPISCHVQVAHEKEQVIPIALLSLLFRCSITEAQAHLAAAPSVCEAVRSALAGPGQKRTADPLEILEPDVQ

For the compound `CC(C)(C)CC(C)(C)c1ccc(OCCOCC[N+](C)(C)Cc2ccccc2)cc1`, the Potency in assay [1] was 8.91 µM (active). Further, the compound was called inactive in assay [2] and in assay [3]. Moreover, in assay [4], the Potency result is “inactive”.
Regarding `CN1CCN(C(c2ccccc2)c2ccccc2)CC1`, in assay [1], the max response is -1.32%. Moreover, the result in assay [2] and in assay [3] was inactive. The Potency result in assay [4] is “inactive”.
On to `Oc1ccc(O)cc1`, for which the outcome in assay [5], in assay [6], in assay [2] and in assay [3] was inactive. The max response in assay [7] is -28.2%. Moreover, the Potency entry in assay [4] was “inactive”.
On to `CC(C)=CCC1C(=O)N(c2ccccc2)N(c2ccccc2)C1=O`, for which the max response in assay [1] was -12.9%. The outcome in assay [2] and in assay [3] was inactive. The Potency entry in assay [4] was “inactive”.
Take `CN=C(NC#N)Nc1ccc(C2=NNC(=O)CC2C)cc1` (centres undefined): in assay [1], the max response was -3.79%. Moreover, the outcome in assay [2] and in assay [3] was inactive. In assay [4], the Potency result was “inactive”.
Consider `NC[C@H]1O[C@H](O[C@H]2[C@H](O[C@@H]3O[C@H](CO)[C@@H](O)[C@H]3O)C(O)[C@H](N)C[C@@H]2N)[C@H](N)[C@@H](O)[C@@H]1O` (some centres undefined), for which the max response in assay [1] was 0.613%. For the same compound, the activity change, negative = inhibition in assay [2] is 16.5% [at 9.06 µM]; in assay [3], 3.88% [at 9.06 µM]. Further, in assay [4], the Potency entry is “inactive”.
`CCCCC(=O)O[C@]1(C(=O)CO)CC[C@H]2[C@@H]3CCC4=CC(=O)CC[C@]4(C)[C@H]3[C@@H](O)C[C@@]21C`: the max response in assay [1] was 5.31%. In addition, the compound was called inactive in assay [2] and in assay [3]. In addition, the Potency result in assay [4] is “inactive”.
For the compound `CC(=O)OCC(=O)[C@@]1(OC(C)=O)[C@@H](C)C[C@H]2[C@@H]3C[C@H](F)C4=CC(=O)C=C[C@]4(C)[C@@]3(F)[C@@H](O)C[C@@]21C`, the max response in assay [1] was 29%. Moreover, the call in assay [2] and in assay [3] was inactive. Moreover, in assay [4], the Potency result is “inactive”.
As to `CNCC[C@@H](Oc1ccccc1C)c1ccccc1`, the max response in assay [1] is -11.3%. For the same compound, the call in assay [2] and in assay [3] was inactive. For the same compound, in assay [4], the Potency result is “inactive”.
Consider `OCc1ccccc1O`, for which the max response in assay [1] was 23.6%. For the same compound, the outcome in assay [2] and in assay [3] was inactive. Besides, in assay [4], the Potency result was “inactive”.
Regarding `O=C(Nc1ccc(Oc2ccc(Cl)cc2)c(Cl)c1)c1cc(I)cc(I)c1O`, the max response in assay [1] is -9.6%. Besides, the outcome in assay [2] and in assay [3] was inactive. In assay [4], the Potency result is “inactive”.
For `CN1C(CCl)Nc2cc(Cl)c(S(N)(=O)=O)cc2S1(=O)=O` (centres undefined), the max response in assay [1] was 12.5%. Moreover, the compound was called inactive in assay [2] and in assay [3]. Also, the Potency result in assay [4] was “inactive”.
For `Oc1ccc(Cl)c2cccnc12`, in assay [1], the Potency is 7.94 µM (active). The call in assay [2] and in assay [3] was inactive. In addition, the Potency result in assay [4] was “inactive”.
Regarding `CCC(=O)c1c(O)cc(O)cc1O`, the max response in assay [1] is 19%. The compound was called inactive in assay [2] and in assay [3]. The Potency entry in assay [4] is “inactive”.
As for `CC(=O)[C@H]1CC[C@H]2[C@@H]3C[C@H](C)C4=CC(=O)CC[C@]4(C)[C@H]3[C@@H](O)C[C@]12C`, the max response in assay [1] is 9.78%. Further, the call in assay [2] and in assay [3] was inactive. Further, the Potency result in assay [4] was “inactive”.
For `Oc1c(I)cc(I)c2cccnc12`, the Potency in assay [1] was 8.91 µM (active). The call in assay [2] and in assay [3] was inactive. The Potency result in assay [4] was “inactive”.
On to `OC(CCN1CCCCC1)(c1ccccc1)c1ccccc1`, for which the max response in assay [1] is 13.3%. Moreover, the call in assay [2] and in assay [3] was inactive. The Potency entry in assay [4] is “inactive”.
Regarding `COc1cc(/C=C/C(=O)O[C@H]2CC[C@]34C[C@]35CC[C@]3(C)[C@@H]([C@H](C)CCC=C(C)C)CC[C@@]3(C)[C@@H]5CC[C@H]4C2(C)C)ccc1O`, in assay [1], the max response was -6.26% and 0.13%. Moreover, the call in assay [2] and in assay [3] was inactive. The Potency entry in assay [4] was “inactive”.
For `NC(=O)C(=O)N/N=C/c1ccc([N+](=O)[O-])o1`, the Potency in assay [1] is 17.8 µM (active). In addition, the call in assay [2] and in assay [3] was inactive. Also, the Potency result in assay [4] is “inactive”.
For the compound `CC(=O)Oc1ccc(C(=C2CCCCC2)c2ccc(OC(C)=O)cc2)cc1`, the max response in assay [1] was 9.87%. Besides, the compound was classed as inactive in assay [2] and in assay [3]. Besides, in assay [4], the Potency entry is “inactive”.
With `NCCC(O)(P(=O)(O)O)P(=O)(O)O`, in assay [1], the max response is 1.74%. Further, the compound was classed as inactive in assay [2] and in assay [3]. Moreover, the Potency entry in assay [4] is “inactive”.
For `CC(C)(CO)[C@@H](O)C(=O)NCCCO`, in assay [1], the max response is 14.7%. For the same compound, the outcome in assay [2] and in assay [3] was inactive. Further, the Potency result in assay [4] was “inactive”.
`CCN1CCCC1=O`: the max response in assay [1] is 5.59%. In addition, the result in assay [2] and in assay [3] was inactive. For the same compound, the Potency result in assay [4] is “inactive”.
Regarding `CC[N+](CC)(CCNC(=O)C(=O)NCC[N+](CC)(CC)Cc1ccccc1Cl)Cc1ccccc1Cl`, in assay [1], the max response was 15.6%. The result in assay [2] and in assay [3] was inactive. Besides, the Potency result in assay [4] is “inactive”.
Take `CC1(C)O[C@@H]2C[C@H]3[C@@H]4C[C@H](F)C5=CC(=O)C=C[C@]5(C)[C@H]4[C@@H](O)C[C@]3(C)[C@]2(C(=O)CO)O1`: the max response in assay [1] was -4.1%. Besides, the call in assay [2] and in assay [3] was inactive. Also, in assay [4], the Potency result was “inactive”.
Consider `Nc1ccc(C(=O)Nc2ccccc2N)cc1`, for which the max response in assay [1] was 0.176%. The outcome in assay [2] and in assay [3] was inactive. Also, the Potency result in assay [4] is “inactive”.
Take `C[C@@H]1C[C@H]2[C@@H]3CCC4=CC(=O)C=C[C@]4(C)[C@@]3(F)[C@@H](O)C[C@]2(C)[C@H]1C(=O)CO`: in assay [1], the max response was 9.79%. Moreover, the result in assay [2] and in assay [3] was inactive. Moreover, the Potency entry in assay [4] is “inactive”.
With `Oc1c(I)cc(Cl)c2cccnc12`, in assay [1], the Potency is 7.94 µM (active). For the same compound, the call in assay [2] and in assay [3] was inactive. Moreover, the Potency result in assay [4] is “inactive”.
